In PubChem BioAssay AID743279 (National Center for Advancing Translational Sciences (NCATS), 2014):
Out of some 360,000 compounds screened, about 17,000 (4.7%) were called active. About 5% were inconclusive and are not listed. For the sample, actives were picked, then their nearest neighbours and some compounds at random. Unmarked numbers belong to inactive results. Cut-off read from the data, not from the text of the source: active = activity change below about -50%; inconclusive = mostly about -30% to -49%; inactive = weaker than that.

test: qHTS for Inhibitors of Inflammasome Signaling: IL-1-beta AlphaLISA Primary Screen; conditions: THP-1 LPS/ATP IL-1B secretion, 16 h; at 57.5 µM, hits give low values
Excerpt: Inflammasomes are a set of intracellular multi-protein complexes that enable autocatalytic activation of inflammatory caspases and drive the innate immune response to counter harmful agents. […] A qHTS assay, based on AlphaLISA technology, was developed to screen the Molecular Libraries Small Molecule Repository (MLSMR) to look for novel inflammasome inhibitors. The assay detects IL-1B using AlphaLISA anti-IL-1B acceptor and donor beads. A decreased emission signal, indicating reduced IL-1B secretion, is the desired outcome for this assay. NIH Chemical Genomics Center [NCGC] NIH Molecular Libraries Probe Centers Network [MLPCN] MLPCN Grant: MH095513 Assay Provider: Shyam Biswal Ph.D., Johns Hopkins University Immunity. 2012 Jul 27;37(1):85-95. PMID: 22819042 [2] Curr Pharm Des. 2012;18(16):2320-8. PMID: 22390695
Three microliters containing 3000 THP-1 cells were dispensed into the wells of solid, white, tissue culture treated Greiner 1,536-well plates. Library compounds and positive control, Glyburide, were pin-transferred (23 nL) by a Kalypsys pin-tool equipped with a 1,536-pin array, resulting in final compound concentration ranges of 2.5 nM to 57.5 uM. After 1 hr of cell culture incubation (37 °C, 5% CO2), 1 microL of 1 microg/mL lipopolysaccharide (250 ng/mL, final) and 5 mM ATP (1.25 mM, final) were added to stimulate the cells. After 16 hr of cell culture incubation with the compounds, 1.5 uL of anti-IL-1B acceptor beads (6 ug/mL, final) and biotinylated antibody (0.6 nM, final) were added to the plate, followed by a 1 hr incubation at ambient temperature. To detect the secreted IL-1B, 1.5 uL of AlphaLISA SA-Donor beads (24 ug/mL, final) were added, followed by 30 min of incubation in the dark at ambient temperature. The AlphaLISA signal was read by a PerkinElmer EnVision plate reader with an ultrasensitive luminescence detector and 1536 Plate HTS AlphaScreen aperture (excitation of 680nm and emission of 615nm).
% is set by controls: 0 for no effect and ±100 for the full control effect.

Q: With `C=CCNc1nc(N)c([N+](=O)[O-])c(NC2CCCCC2)n1` as the compound, how does the activity change read?
A: 66.3%

Q: With `Cc1cc(C)nc(NNC2=CC(=O)CC(C)(C)C2)n1` as the compound, how does the activity change read?
A: 31.9%

Q: For `COc1ccc(C(O)(C2CCCCC2)C(CN2CCCC2)c2ccccc2)cc1` (stereo not drawn), which activity change is on record?
A: -54.5% (active)

Q: For `Cc1csc(NC(=O)C2=COCCO2)n1`, which activity change is on record?
A: -3.32%

Q: With `CCOc1cc(C=NNC(=O)CCCC(=O)NN=Cc2ccc(O)c(OCC)c2)ccc1O` as the compound, how does the activity change read?
A: 0%

Q: For `CC(=O)Nc1cncc(-c2ccccc2CO)n1`, which activity change is on record?
A: 5.55%

Q: Which activity change does the source give for `CCCCNC(=O)OC1CC2CC1[C@H]1CCCCN1C2=O` (stereo partly drawn) here?
A: 12.3%

Q: Which activity change does the source give for `CC(NC(=O)COc1ccccc1)C(=O)NC1=NCCS1` (stereo not drawn) here?
A: -56.1% (active)

Q: With `CC(C)CCOc1ccc(C(=O)Nc2cc(S(=O)(=O)N3CCOCC3)ccc2N2CCOCC2)cc1` as the compound, how does the activity change read?
A: -18.6%

Q: With `O=S1(=O)CC(N2CCSCC2)CN1Cc1cn(Cc2cccc(Cl)c2)nn1` (stereo not drawn) as the compound, how does the activity change read?
A: -25.6%

Q: For `CC1(C2CC2)NC(=O)N(CC(=O)N2CCN(c3ccccc3F)CC2)C1=O` (stereo not drawn), which activity change is on record?
A: -14.2%

Q: Which activity change does the source give for `Cc1ccc([C@H]2C[C@H](O)[C@@H](n3cc(COC(=O)c4ccccc4)nn3)CN2C(=O)C2CCCCC2)cc1` here?
A: -14.7%

Q: With `Cc1cc(C)c(S(=O)(=O)N(C)CC(=O)NCC2CCCO2)c(C)c1` (stereo not drawn) as the compound, how does the activity change read?
A: 4.54%

Q: Which activity change does the source give for `COc1cc2[nH]c(=O)n(Cc3ccc(C(=O)NC4CCN(Cc5ccccc5)CC4)cc3)c(=O)c2cc1OC` here?
A: 2%

Q: For `CN(C)C(CNC(=O)c1ccc(OCc2cn3ccccc3n2)cc1)c1ccco1` (stereo not drawn), which activity change is on record?
A: 3.62%

Q: Which activity change does the source give for `CC(O)(c1cccc(F)c1)c1nc(-c2ccc3c(c2)OCO3)cs1` (stereo not drawn) here?
A: 16%

Q: Which activity change does the source give for `COc1ccccc1OCC(=O)OCc1cc(-c2ccco2)on1` here?
A: 1.02%

Q: With `C[C@@H]1CN([C@H](C)CO)C(=O)CCCn2nncc2CO[C@@H]1CN(C)C(=O)OCc1ccccc1` as the compound, how does the activity change read?
A: -18.7%

Q: With `CCOC(=O)N1CCC(N2Cc3cccc(C(=O)Nc4ccc(S(=O)(=O)N(CC)CC)cc4)c3C2=O)CC1` as the compound, how does the activity change read?
A: 63.8%

Q: Which activity change does the source give for `CC(C)n1c(NCc2c[nH]c3ccccc23)nc2ccccc21` here?
A: -81.7% (active)

Q: With `COc1ccc(-n2ncc3c(SCC(=O)NNC(C)=O)ncnc32)cc1` as the compound, how does the activity change read?
A: -3.94%

Q: For `Cn1c(=O)[nH]c(=O)c2c1nc(NCCCn1ccnc1)n2Cc1cccc(Br)c1`, which activity change is on record?
A: 58.2%

Q: With `O=C1/C(=C\c2ccc(O)cc2)CCC1CNc1ccc(Cl)cc1` (stereo not drawn) as the compound, how does the activity change read?
A: -106% (active)

Q: Which activity change does the source give for `CCCS(=O)(=O)NC(=O)C1(C)CCCN(C(=O)c2cc(C)on2)C1` (stereo not drawn) here?
A: 19.3%

Q: With `CCOC(=O)c1cc2c(n(-c3ccc(C)cc3)c1=O)CCCC2=O` as the compound, how does the activity change read?
A: -18.1%

Q: With `COCCCNC(=O)CNC(=S)N(Cc1cc(OC)c(OC)c(OC)c1)C1CCCC1` as the compound, how does the activity change read?
A: 7.84%

Q: With `CCOC(=O)C(=Cc1ccccc1OC)C(=O)OCC` as the compound, how does the activity change read?
A: -99.3% (active)

Q: For `Fc1ccc(-c2ccc(NCCN3CCOCC3)nn2)cc1`, which activity change is on record?
A: -8.39%

Q: For `Cc1ccccc1CN1C(=O)CSCC1(C)C(=O)Nc1c(C)cccc1C` (stereo not drawn), which activity change is on record?
A: -3.26%

Q: Which activity change does the source give for `CC1=C(C(=O)OCc2ccccc2)C(c2ccc(C(F)(F)F)cc2)NC(=O)N1CCCCCC(=O)O` (stereo not drawn) here?
A: 5.05%

Q: Which activity change does the source give for `Cc1ccc(S(=O)(=O)N2CCN(C(=O)c3cccs3)CC2)cc1` here?
A: 0%

Q: With `Cc1cccc(NC(=S)Nc2ccc(Cl)c(Cl)c2)c1` as the compound, how does the activity change read?
A: -89.5% (active)

Q: For `Cc1ccc(S(=O)(=O)N2CCN(C(=O)c3ccc(-n4cncn4)c([N+](=O)[O-])c3)CC2)cc1`, which activity change is on record?
A: -5.16%

Q: Which activity change does the source give for `Cc1cc(-c2nnc(SCC(=O)Nc3ccc(F)cc3)n2N)n[nH]1` here?
A: 20.7%

Q: For `COc1cc(C(=S)N2CCOCC2)cc(OC)c1OC(=O)c1cc([N+](=O)[O-])cc([N+](=O)[O-])c1`, which activity change is on record?
A: 22%

Q: With `CC1(C(=O)NS(=O)(=O)c2cccc(F)c2)CCN1C(=O)Cc1cc(F)ccc1F` (stereo not drawn) as the compound, how does the activity change read?
A: 17.9%

Q: With `CCCCOC(=O)CCCc1ccc([N+](=O)[O-])cc1[N+](=O)[O-]` as the compound, how does the activity change read?
A: 17.5%

Q: Which activity change does the source give for `COCC(=O)N(C)C[C@H]1Oc2cc(Br)ccc2S(=O)(=O)N([C@H](C)CO)C[C@H]1C` here?
A: 20.9%

Q: Which activity change does the source give for `Cc1cc2c3ccccc3[nH]c(=O)n2n1` here?
A: -25.1%

Q: With `O=C(Nc1cccc(NC(=O)N2CCN(c3ccccc3)CC2)c1)N1CCN(c2ccccc2)CC1` as the compound, how does the activity change read?
A: -55.8% (active)

Q: With `O=[N+]([O-])c1ncc(Br)cc1Nc1ccccc1` as the compound, how does the activity change read?
A: -71.2% (active)

Q: Which activity change does the source give for `O=C(O)C(CCc1ccccn1)c1ccccc1` (stereo not drawn) here?
A: -10.2%

Q: With `OCCC1CN(Cc2ccc3nsnc3c2)CCN1C1CCCCC1` (stereo not drawn) as the compound, how does the activity change read?
A: 36.7%

Q: For `NC(=O)c1ccc(NC(=O)COC(=O)c2ccc([N+](=O)[O-])cc2)cc1`, which activity change is on record?
A: 3.51%

Q: Which activity change does the source give for `CCOc1ccc(-c2ccc(SCC(=O)N3CCOCC3)nn2)cc1` here?
A: 71%

Q: With `CC1(C(=O)NS(=O)(=O)c2cccc(OC(F)F)c2)CCN1C(=O)C1CC1` (stereo not drawn) as the compound, how does the activity change read?
A: 0%

Q: Which activity change does the source give for `C[n+]1cccc(C(=O)O)c1` here?
A: -10.8%

Q: With `Cc1cc(Cl)ccc1OCCCC(=O)NCc1ccncc1` as the compound, how does the activity change read?
A: -6.96%

Q: With `CC(=O)Nc1ccc(C(=O)N(C2=NC(C)CS2)c2ccc(Cl)cc2)cc1` (stereo not drawn) as the compound, how does the activity change read?
A: inactive

Q: For `CCc1ccccc1NC(=O)CSc1nnc([C@@H](NC(=O)OC(C)(C)C)C(C)CC)o1` (stereo partly drawn), which activity change is on record?
A: 9.72%

Q: For `CC(C)N(C(=O)CSc1nc(COc2ccccc2)nc2ccccc12)C(C)C`, which activity change is on record?
A: -71.7% (active)

Q: Which activity change does the source give for `CCCc1c(-c2ccccc2F)ncn1Cc1ccccc1OC` here?
A: -24.5%

Q: Which activity change does the source give for `CCOc1ccc(C(C)=O)cc1COC(=O)CNC(=O)c1cccs1` here?
A: -9.33%
